In PubChem BioAssay (Tox21):
Results filed as inconclusive are left out. Calls of active or inactive are those of the source. Calls come from the whole dose curve; as a rule, active = well fitted cell-killing curve with a large enough effect in the repeat runs; inconclusive = weak or mixed curves; inactive = flat fitted curve, though single readings scatter.

Experiment: qHTS assay to identify small molecule antagonists of the estrogen related receptor (ERR) signaling pathway - cell viability counter screen (AID 1224818);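 note: viability measured after 17.5 h of compound exposure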
Settings: ERR reporter cell line viability counter screen; series mostly up to 46.1 µM
Description: National Center for Advancing Translational Sciences [NCATS]
NIH Chemical Genomics Center [NCGC]
U.S. Environmental Protection Agency [EPA]
National Institutes of Environmental Health Sciences [NIEHS]
National Toxicology Program [NTP]
U.S. Food and Drug Administration [FDA]
Estrogen related receptors (ERRs), the first orphan nuclear receptors discovered, play an important role in the control of cellular energy metabolism. ERRs are required for high-energy production in response to the environmental challenges. ERR-alpha was also identified as an adverse marker for breast cancer progression; ERR-alpha-positive tumors have a poor prognosis. To screen and to identify environmental compounds that perturb the ERR signaling pathways could provide valuable information for potential therapeutic or preventive measures in the treatment of metabolic disease. To differentiate true ERR antagonists or agonist from cytotoxic substances, the assay is multiplexed with cell viability assay.
Tox21 Assay Protocol Summary:
The ERR cells were dispensed at 2,000 cells/5 ul/well in 1536-well white plates using a Multidrop dispenser. After the assay plates were incubated at a 37 C/5% CO2 incubator for 6 hours, 23 nL of compounds dissolved in DMSO, positive and negative controls or DMSO only was transferred to the assay plate by a pin tool. The plates were incubated at 37 C for 17.5 hours. 1 ul/well of CellTiter-Fluor reagent was added into the assay plates using a Flying Reagent Dispenser. After 30 min incubation at 37 C/5% CO2, the fluorescence intensity in the plates was measured using a ViewLux plate reader.

Row | SMILES | outcome
1 | CC(=O)OC(C)C[N+](C)(C)C (stereo unspecified) | inactive
2 | CC(=O)C(C)=O | inactive
3 | CC12CC3CC(C)(C1)CC(N)(C3)C2 | inactive
4 | Nc1cccc2c(N)cccc12 | inactive
5 | O=NN(CCCl)C(=O)NCCCl | inactive
6 | C[C@H](CS)C(=O)N1CCC[C@H]1C(=O)O | inactive
7 | Cc1ccc(N(CC2=NCCN2)c2cccc(O)c2)cc1 | inactive
8 | CC(CCc1ccc(O)cc1)NCCc1ccc(O)c(O)c1 (stereo unspecified) | inactive
9 | O=C(O)/C=C/c1ccc(O)c(O)c1 | inactive
10 | CCN(CC)CCNC(=O)c1cc(Cl)c(N)cc1OC | inactive
11 | Nc1nc2ccc(OC(F)(F)F)cc2s1 | inactive
